Results filed as inconclusive are left out. Activity calls are given as the source filed them. The calls were made as follows, unless noted: active = hit-call score of the fitted dose curve at least 0.9, where 1 is the maximum; inactive = score below 0.9.
Experiments:
[1] = BSK_LPS_SRB: Viability Assessment in the BioMAP Diversity Plus: LPS Assay (AID 2283079); settings: primary human HUVEC with PBMC;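 also: total protein by sulforhodamine B absorbance as a cytotoxicity measure; measured one day after compound addition; fitted in both directions against DMSO so loss or gain of signal counts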
Procedure, shortened: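 Overt cytotoxicity was gauged by sulforhodamine B total-protein staining in a primary human vascular endothelial and mononuclear cell co-culture 24 h post-dosing. Activity was fitted in both directions relative to DMSO.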

[2] = read-out: Interleukin-1 alpha (IL1a), IL1A (gene 3552); experiment: BSK_LPS_IL1a: BioMAP Diversity Plus: LPS Assay for Interleukin-1 alpha (IL1a) Biomarker Activity (AID 2283080); settings: primary human HUVEC with PBMC; actives raise or lower the signal
Procedure, shortened: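 Measured: IL-1 alpha via ELISA at 24 h in LPS-activated human umbilical vein endothelium–PBMC co-culture. Baseline: DMSO, bidirectional fitting.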

[3] = read-out: Monocyte Chemoattractant Protein-1 (MCP1), CCL2 (gene 6347); experiment: BSK_LPS_MCP1: BioMAP Diversity Plus: LPS Assay for Monocyte Chemoattractant Protein-1 (MCP1) Biomarker Activity (AID 2283081); settings: primary human HUVEC with PBMC; actives raise or lower the signal;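 as to AC50: secreted MCP-1 protein quantified by ELISA in culture supernatant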
Procedure, shortened: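 LPS-stimulated HUVEC/PBMC co-culture; chemical, 24 h; MCP-1 by ELISA; bidirectional fit vs DMSO; cytotoxicity via SRB (0.1% stain, 10% TCA fix, 560 nm) in parallel wells.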

[4] = BSK_LPS_PGE2: BioMAP Diversity Plus: LPS Assay for Prostaglandin E2 (PGE2) Biomarker Activity (AID 2283082); settings: primary human HUVEC with PBMC; actives raise or lower the signal;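 as to AC50: secreted prostaglandin E2 measured by ELISA in LPS-stimulated co-culture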
Procedure, shortened: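 Primary human endothelial cells and blood mononuclear cells, co-cultured with LPS, receive test chemical; PGE2 ELISA follows at 24 h, with SRB-stained parallel cultures flagging cytotoxicity.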

[5] = read-out: Tissue Factor, F3 (gene 2152); experiment: BSK_LPS_TissueFactor: BioMAP Diversity Plus: LPS Assay for Tissue Factor Biomarker Activity (AID 2283084); settings: primary human HUVEC with PBMC; actives raise or lower the signal
Procedure, shortened: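 In this co-culture system of umbilical vein endothelium with PBMC, stimulated with LPS, cell-surface CD142 is detected by ELISA at 24 h. Endpoint values derive from bidirectional fitting, DMSO serving as baseline.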

[6] = read-out: Tumor necrosis factor (Homo sapiens) (UniProt P01375); experiment: BSK_LPS_TNFa: BioMAP Diversity Plus: LPS Assay for Tumour Necrosis Factor alpha (TNFa) Biomarker Activity (AID 2283085); settings: primary human HUVEC with PBMC; actives raise or lower the signal;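 as to AC50: TNFa protein level quantified by ELISA in the co-culture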
Procedure, shortened: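 ELISA-based TNFa endpoint in a human endothelial–PBMC co-culture sampled 24 h post-exposure. Curves were fitted in both directions using DMSO as baseline of activity.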

[7] = read-out: Vascular cell adhesion molecule 1 (VCAM1), VCAM1 (gene 7412); experiment: BSK_LPS_VCAM1: BioMAP Diversity Plus: LPS Assay for Vascular cell adhesion molecule 1 (VCAM1) Biomarker Activity (AID 2283086); settings: primary human HUVEC with PBMC; actives raise or lower the signal
Procedure, shortened: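 Measured by ELISA: VCAM-1 in LPS-activated HUVEC/PBMC co-cultures 24 h after treatment. Values reflect bidirectional fitting with DMSO as baseline.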

[8] = read-out: CD38, CD38 (gene 952); experiment: BSK_SAg_CD38: BioMAP Diversity Plus: SAg Assay for CD38 Biomarker Activity (AID 2283087); settings: primary human HUVEC with PBMC; actives raise or lower the signal
Procedure, shortened: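 Measures CD38 on a human endothelial/PBMC co-culture driven by SEB and TSST-1, 24 h after compound exposure, using ELISA with fluorescence detection; DMSO defines baseline for bidirectional curve fitting.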

[9] = read-out: CD40, CD40 (gene 958); experiment: BSK_SAg_CD40: BioMAP Diversity Plus: SAg Assay for CD40 Biomarker Activity (AID 2283088); settings: primary human HUVEC with PBMC; actives raise or lower the signal
Procedure, shortened: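 Fluorescence ELISA read-out of CD40 from umbilical vein endothelium plus peripheral blood mononuclear cells, sampled 24 h after dosing. Values come from bidirectional curve fitting with DMSO as baseline.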

[10] = read-out: CD69, CD69 (gene 969); experiment: BSK_SAg_CD69: BioMAP Diversity Plus: SAg Assay for CD69 Biomarker Activity (AID 2283089); settings: primary human HUVEC with PBMC; actives raise or lower the signal;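 as to AC50: cell surface CD69 protein quantified by ELISA with fluorescence detection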
Procedure, shortened: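 Values derive from bidirectional fitting relative to DMSO vehicle. Cells: umbilical vein endothelium plus peripheral blood mononuclear cells, treated 24 h before fluorescent ELISA for CD69.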

[11] = read-out: E-selectin (Homo sapiens) (UniProt P16581); experiment: BSK_SAg_Eselectin: BioMAP Diversity Plus: SAg Assay for Eselectin Biomarker Activity (AID 2283091); settings: primary human HUVEC with PBMC; actives raise or lower the signal
Procedure, shortened: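 Primary human endothelial cells and peripheral blood mononuclear cells were co-cultured and exposed to chemical for 24 hours. E-selectin levels were then quantified by ELISA, with bidirectional curve fitting normalised to DMSO controls.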

[12] = read-out: Monokine induced gamma interferon (MIG), CXCL9 (gene 4283); experiment: BSK_SAg_MIG: BioMAP Diversity Plus: SAg Assay for Monokine induced gamma interferon (MIG) Biomarker Activity (AID 2283092); settings: primary human HUVEC with PBMC; actives raise or lower the signal
Procedure, shortened: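 Values reflect bidirectional fitting of ELISA-measured MIG against DMSO vehicle, taken 24 h after dosing of a co-culture of human umbilical vein endothelial cells and peripheral blood mononuclear cells.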

[13] = BSK_SAg_PBMCCytotoxicity: PBMC Cytotoxicity Assessment in the BioMAP Diversity Plus: SAg Assay (AID 2283093); settings: primary human HUVEC with PBMC;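 also: PBMC viability measured as Alamar Blue reduction fluorescence at 546/580 nm; fitted both ways against DMSO so a hit may be loss or gain of signal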;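 as to AC50: PBMC superantigen activated with SEB plus TSST-1 one hour after compound addition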
Procedure, shortened: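 Alamar Blue reduction (6 h, ex/em 546/580 nm) read after 90 h culture of PBMC pre-dosed 1 h then stimulated with SEB plus TSST-1, 20 ng/mL each. Gain or loss of signal fitted relative to DMSO.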

[14] = read-out: Interleukin-8 (IL8), CXCL8 (gene 3576); experiment: BSK_SAg_IL8: BioMAP Diversity Plus: SAg Assay for Interleukin-8 (IL8) Biomarker Activity (AID 2283094); settings: primary human HUVEC with PBMC; actives raise or lower the signal
Procedure, shortened: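 Primary human endothelial cells with PBMC, exposed 24 h; IL-8 determined by ELISA, analysed bidirectionally relative to DMSO.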

[15] = BSK_SAg_Proliferation: Cell Proliferation Assessment in the BioMAP Diversity Plus: SAg Assay (AID 2283095); settings: primary human HUVEC with PBMC;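 also: relative cell number as total protein by SRB absorbance in sub-confluent culture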
Procedure, shortened: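 A human primary co-culture of umbilical vein endothelium and blood mononuclear cells receives compound; relative cell number is quantified at 96 h by SRB staining and 560 nm absorbance, with DMSO-referenced bidirectional curve fitting.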

[16] = BSK_SAg_SRB: Viability Assessment in the BioMAP Diversity Plus: SAg Assay (AID 2283096); settings: primary human HUVEC with PBMC;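 also: cells read one day after compound addition; hits may be either gain or loss of signal compared with DMSO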
Procedure, shortened: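 SRB absorbance at 560 nm served as the viability read-out. Cells (HUVEC plus peripheral blood mononuclear cells) were TCA-fixed and stained 24 h post-dosing; activity fitted in both directions against DMSO controls.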

[17] = biological target: human CYP2A6, CYP2A6 (gene 1548) (UniProt P11509); experiment: NVS_ADME_hCYP2A6: NovaScreen (NVS) CYP450-related Enzyme Activity (ADME) Assay for human CYP2A6 (AID 2283099; active = hit-call score of the fitted dose curve at least 0.9, where 1 is the maximum)
human CYP2A6, CYP2A6 (gene 1548), sequence (P11509 whole entry, looked up): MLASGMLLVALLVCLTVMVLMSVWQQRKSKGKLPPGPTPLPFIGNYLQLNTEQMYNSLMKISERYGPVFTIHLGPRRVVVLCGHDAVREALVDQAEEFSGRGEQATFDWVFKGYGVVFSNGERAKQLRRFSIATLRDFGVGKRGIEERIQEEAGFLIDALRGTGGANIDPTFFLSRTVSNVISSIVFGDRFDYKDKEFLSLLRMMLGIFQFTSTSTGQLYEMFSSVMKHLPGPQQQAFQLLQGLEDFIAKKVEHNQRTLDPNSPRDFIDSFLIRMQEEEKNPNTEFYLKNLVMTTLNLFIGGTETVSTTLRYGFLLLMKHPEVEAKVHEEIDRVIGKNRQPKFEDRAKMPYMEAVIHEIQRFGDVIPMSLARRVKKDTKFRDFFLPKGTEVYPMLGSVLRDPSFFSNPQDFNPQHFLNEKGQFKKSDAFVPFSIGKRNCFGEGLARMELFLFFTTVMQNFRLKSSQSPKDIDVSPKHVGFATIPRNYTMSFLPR
Procedure, shortened: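 Recombinant human CYP2A6 from insect cells was incubated with chemical for 0.5 h and activity read by fluorescence. Single-concentration duplicates at 10 uM preceded concentration-response testing to 20 uM, with activity referenced to acetonitrile.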

E-selectin (Homo sapiens), sequence (P16581 whole entry, looked up): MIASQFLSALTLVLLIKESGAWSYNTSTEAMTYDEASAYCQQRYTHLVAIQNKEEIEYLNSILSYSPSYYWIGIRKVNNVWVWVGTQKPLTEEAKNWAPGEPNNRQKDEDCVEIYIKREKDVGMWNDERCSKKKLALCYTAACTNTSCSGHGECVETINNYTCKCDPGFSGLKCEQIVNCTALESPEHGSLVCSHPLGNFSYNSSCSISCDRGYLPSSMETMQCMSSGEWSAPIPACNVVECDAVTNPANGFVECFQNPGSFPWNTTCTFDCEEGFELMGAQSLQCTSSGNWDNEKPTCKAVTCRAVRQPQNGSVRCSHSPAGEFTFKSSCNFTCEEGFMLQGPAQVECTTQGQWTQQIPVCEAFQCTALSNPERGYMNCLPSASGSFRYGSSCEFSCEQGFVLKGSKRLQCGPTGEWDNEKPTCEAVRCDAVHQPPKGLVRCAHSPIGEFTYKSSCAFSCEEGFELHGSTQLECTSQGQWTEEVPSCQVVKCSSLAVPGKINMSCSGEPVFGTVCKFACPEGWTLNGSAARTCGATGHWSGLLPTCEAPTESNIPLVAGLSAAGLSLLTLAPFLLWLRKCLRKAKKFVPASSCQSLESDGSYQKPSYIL
Tumor necrosis factor (Homo sapiens), sequence (P01375 whole entry, looked up): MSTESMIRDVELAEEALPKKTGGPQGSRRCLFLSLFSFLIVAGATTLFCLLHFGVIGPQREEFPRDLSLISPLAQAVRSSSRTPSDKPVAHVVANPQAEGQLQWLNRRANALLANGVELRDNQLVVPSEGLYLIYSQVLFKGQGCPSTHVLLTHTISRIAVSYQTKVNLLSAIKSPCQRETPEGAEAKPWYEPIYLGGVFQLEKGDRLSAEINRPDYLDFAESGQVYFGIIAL

Cc1cc2c3c(c1)C(c1ccccc1)=N[C@@H](NC(=O)c1ccncc1)C(=O)N3CC2
outcome [1]: inactive
AC50 [2]: 3.97 µM (active)
outcome [3]: inactive
outcome [4]: inactive
outcome [5]: inactive
AC50 [6]: 7.3 µM (active)
outcome [7]: inactive
AC50 [8]: 11.8 µM (active)
AC50 [9]: 20 µM (active)
AC50 [10]: 5.02 µM (active)
AC50 [11]: 4 µM (active)
outcome [12]: inactive
outcome [13]: inactive
AC50 [14]: 6.46 µM (active)
outcome [15]: inactive
outcome [16]: inactive
outcome [17]: inactive

CCOP(=S)(OCC)SCSC(C)(C)C
outcome [1]: inactive
outcome [2]: inactive
outcome [3]: inactive
outcome [4]: inactive
outcome [5]: inactive
AC50 [6]: 35.2 µM (active)
outcome [7]: inactive
outcome [8]: inactive
outcome [9]: inactive
outcome [10]: inactive
AC50 [11]: 39 µM (active)
outcome [12]: inactive
AC50 [13]: 31.1 µM (active)
outcome [14]: inactive
AC50 [15]: 28.8 µM (active)
outcome [16]: inactive

CCCCCCCCCC[N+](C)(C)CCCCCCCCCC
AC50 [1]: 5.32 µM (active)
AC50 [2]: 3.75 µM (active)
AC50 [3]: 4.16 µM (active)
AC50 [4]: 3.88 µM (active)
AC50 [5]: 4.31 µM (active)
AC50 [6]: 3.79 µM (active)
AC50 [7]: 7.43 µM (active)
AC50 [8]: 2.38 µM (active)
AC50 [9]: 4.45 µM (active)
AC50 [10]: 4.61 µM (active)
AC50 [11]: 2.19 µM (active)
AC50 [12]: 3.59 µM (active)
AC50 [13]: 1.77 µM (active)
AC50 [14]: 7.36 µM (active)
AC50 [15]: 0.148 µM (active)
AC50 [16]: 5.35 µM (active)

c1cc2ccc3cccc4ccc(c1)c2c34
outcome [1]: inactive
outcome [2]: inactive
outcome [3]: inactive
outcome [4]: inactive
outcome [5]: inactive
outcome [6]: inactive
outcome [7]: inactive
AC50 [8]: 11.5 µM (active)
AC50 [10]: 4.13 µM (active)
outcome [11]: inactive
outcome [12]: inactive
outcome [13]: inactive
outcome [14]: inactive
outcome [15]: inactive
outcome [16]: inactive

Cc1cccc(C)c1N
outcome [1]: inactive
outcome [2]: inactive
outcome [3]: inactive
outcome [4]: inactive
outcome [5]: inactive
outcome [6]: inactive
outcome [7]: inactive
outcome [8]: inactive
outcome [9]: inactive
outcome [10]: inactive
outcome [11]: inactive
outcome [12]: inactive
outcome [13]: inactive
outcome [14]: inactive
outcome [15]: inactive
outcome [16]: inactive

Reference: PubChem BioAssay (EPA / NIEHS)
